Compounds with a hit are over-represented: about 5.9% of the library has one in this group of screens.
ALR inh – inhibitors of human ALR sulfhydryl oxidase, primary screen, biochemical, H2O2 detection, HRP-luminol luminescence, single point. purified ALR, DTT oxidation. AID 485317, 2010. inhibition, % (no concentration beside the values). FAD-linked sulfhydryl oxidase ALR (Homo sapiens), P55789. actives 3.8% (n = 290,000);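 active = mean replicate inhibition above about 79%, with every replicate also reaching it, limit read from the data; inconclusive = only one of the two criteria met; inactive = mean below limit and not every replicate reaching it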
LANA-H2A inh – blockers of LANA interaction with H2A/H2B – biochemical, FP readout, HTS, primary screen; Protein LANA1 (Human herpesvirus 8 type P (isolate GK18)), Q9QR71; cell-free LANA-H2A/H2B peptide, fluorescence polarization; inhibition, % (test concentration not listed); actives 0.6% (n = 320,000); in the data active = inhibition mostly above about 10%, no sharp cut-off; inactive = mostly below about 6.7%
Target sequence (Q9QR71 whole entry, looked up): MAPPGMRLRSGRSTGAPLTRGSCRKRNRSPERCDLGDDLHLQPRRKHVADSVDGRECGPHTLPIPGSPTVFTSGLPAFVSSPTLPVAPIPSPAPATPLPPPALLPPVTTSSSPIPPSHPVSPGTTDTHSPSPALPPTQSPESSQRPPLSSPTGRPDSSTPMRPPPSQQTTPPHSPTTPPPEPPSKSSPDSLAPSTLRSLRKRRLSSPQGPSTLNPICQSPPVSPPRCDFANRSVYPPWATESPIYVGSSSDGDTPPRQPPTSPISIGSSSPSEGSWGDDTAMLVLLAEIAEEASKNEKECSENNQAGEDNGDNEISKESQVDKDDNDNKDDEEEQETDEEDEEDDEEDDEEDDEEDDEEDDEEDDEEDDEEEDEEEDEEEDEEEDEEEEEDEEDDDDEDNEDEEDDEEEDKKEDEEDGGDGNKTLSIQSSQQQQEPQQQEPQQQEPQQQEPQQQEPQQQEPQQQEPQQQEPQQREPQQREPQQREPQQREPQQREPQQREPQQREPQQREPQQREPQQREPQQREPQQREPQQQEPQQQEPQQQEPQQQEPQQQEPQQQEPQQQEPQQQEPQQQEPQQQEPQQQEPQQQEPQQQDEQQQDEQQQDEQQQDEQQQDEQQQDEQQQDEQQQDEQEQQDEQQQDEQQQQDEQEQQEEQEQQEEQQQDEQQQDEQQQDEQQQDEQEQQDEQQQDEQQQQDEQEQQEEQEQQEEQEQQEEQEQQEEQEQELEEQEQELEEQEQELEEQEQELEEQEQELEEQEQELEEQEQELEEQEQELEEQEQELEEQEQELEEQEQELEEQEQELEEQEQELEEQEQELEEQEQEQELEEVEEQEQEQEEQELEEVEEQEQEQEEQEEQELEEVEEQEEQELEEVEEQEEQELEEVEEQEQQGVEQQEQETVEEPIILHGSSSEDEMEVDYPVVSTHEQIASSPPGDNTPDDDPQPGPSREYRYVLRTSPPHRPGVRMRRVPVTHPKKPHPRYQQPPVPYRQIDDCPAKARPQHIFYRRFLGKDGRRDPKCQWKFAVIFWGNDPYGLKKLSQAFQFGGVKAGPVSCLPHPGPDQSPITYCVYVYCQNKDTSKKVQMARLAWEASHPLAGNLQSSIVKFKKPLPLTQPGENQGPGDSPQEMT
Rtt109 Vps75 – inhibitors of C. albicans Rtt109/Vps75 HAT, primary screen, biochemical, ThioGlo CoA-SH fluorescence, plate reader | purified Rtt109/Vps75, 4 h | inhibition, % at 34.9 µM | actives 0.16% (n = 330,000);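 active = inhibition of at least 50% in every replicate; inconclusive = best replicate reaches 50% inhibition but some replicates fall short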
PRMT1 FP inh – PRMT1 methyltransferase inhibitors, primary screen, biochemical, fluorescence polarization; Protein arginine N-methyltransferase 1 (Homo sapiens), Q99873; recombinant PRMT1, activity-based probe fluorescence polarization; actives 1.3% (n = 370,000); inhibition, % at 2.79 µM;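 active = inhibition above about 21% made by adding two undisclosed values, limit read from the data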
ABHD5 PLIN5 PPI – ABHD5-PLIN5 interaction inhibitors, primary screen, cell lysate, split luciferase complementation, luminescence; Perilipin-5 (Homo sapiens) + 1-acylglycerol-3-phosphate O-acyltransferase ABHD5 (Homo …; Split G. princeps luciferase complementation, 4 h; inhibition, % at 4 µM; actives 0.78% (n = 360,000);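 active = inhibition above the mean inhibition across every tested compound plus 3 SD, cut at about 22% in these data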
rCAG RNA binder – binders of r(CAG) RNA repeats, primary screen, biochemical, fluorescence | r(CAG) RNA repeat, TO-PRO-1 dye displacement fluorescence | actives 1.3% (n = 370,000) | inhibition, % at 3 µM;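 active = inhibition above the plate cutoff, the mean of all test compounds on that plate plus 3 SD, cut at about 35% in these data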;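 note: higher means more dye released from RNA so lower well fluorescence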
rCAG bind conf – small molecules binding CAG repeat RNA – biochemical, fluorescence, confirmation. inhibition, % at 3 µM. actives 70% (n = 4,300). r(CAG) RNA repeat, TO-PRO-1 dye displacement fluorescence. shares compounds with rCAG RNA binder;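 active = inhibition above a per-plate cutoff, the mean inhibition of sample wells plus 3 SD, cut at about 35% in these data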;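 note: loss of TO-PRO-1 fluorescence as compound displaces dye from 1x1 AA loop RNA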
dCAG dye counter – displacement of TO-PRO-1 from CAG DNA duplex, counter-screen for rCAG RNA repeat binder project, biochemical, fluorescence, TO-PRO-1 dye, d(CAG) DNA oligo. shares compounds with rCAG RNA binder. d(CAG) DNA oligo TO-PRO-1 dye displacement. inhibition, % at 3 µM. actives 94% (n = 4,300);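 active = inhibition above its plate's cutoff, the mean test-well inhibition plus 3 SD, cut at about 4.8% in these data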;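 note: hits displace the dye from DNA and so lower well fluorescence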
dCAG dye DR – inhibitors of DNA CAG/GTC TO-PRO-1 complex, dose response, counter-screen for rCAG RNA repeat binder project, biochemical, fluorescence, TO-PRO-1 dye | shares compounds with rCAG RNA binder | DNA CAG/GTC duplex TO-PRO-1 dye displacement fluorescence | IC50, µM | actives 20% (n = 250); in the data active = IC50 below about 10 µM
PRMT1 confirm – PRMT1 methyltransferase inhibitors, confirmation, biochemical, fluorescence polarization, triplicate. shares compounds with PRMT1 FP inh. recombinant His-PRMT1, activity-based probe fluorescence polarization. inhibition, % at 2.79 µM. actives 42% (n = 3,300). AID 687036, 2013;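 active = mean inhibition across replicates above the hit cutoff derived for the earlier primary screen, cut at about 22% in these data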
Large screens that a line does not name were inactive (follow-up assays come after a bar, where shown).

CN(CCNC(=O)C1CC(=O)N(c2ccc(F)c(Cl)c2)C1)Cc1ccccc1 (stereo not drawn)	none
COc1cc(/C=C2/C(C)=C(C#N)c3nc(N)c(C#N)c(C)c32)ccc1OCC(=O)O	PRMT1 FP inh 27, rCAG RNA binder 42 (no result: ABHD5 PLIN5 PPI) | rCAG bind conf 41 | dCAG dye counter 17 | PRMT1 confirm inactive
CCCSC1=N/C(=C\c2ccc([N+](=O)[O-])o2)C(=O)S1	PRMT1 FP inh 29, rCAG RNA binder 40 (no result: ALR inh, LANA-H2A inh) | rCAG bind conf 47 | dCAG dye counter 20 | dCAG dye DR inactive | PRMT1 confirm inactive
CC(C)(C)c1ccc(C(=O)N/C(=C\c2ccco2)C(=O)Nc2ccccc2C(=O)O)cc1	PRMT1 FP inh 46, rCAG RNA binder 62 | rCAG bind conf 68 | dCAG dye counter 29 | PRMT1 confirm inactive
O=S(=O)(Nc1cccc2ccccc12)c1cccs1	none
Cc1ccc(C(=O)Nn2c(O)c(C=C3N=c4ccccc4=N3)sc2=S)cc1	PRMT1 FP inh 55, rCAG RNA binder 58 | rCAG bind conf 40 | dCAG dye counter 16 | PRMT1 confirm inactive
COc1cc(/C=N/N2C(=O)c3ccccc3C2=O)ccc1O	none
Nc1c(N)c2ccccc2oc1=O	none
COCCNC(=O)c1nc2ccccc2s1	none
C/C(=N\NC(=O)c1c[nH]c2ccccc12)c1ccc(C)o1	none
CCc1ccc(OCC(=O)Nc2nnc(-c3ccco3)s2)cc1	PRMT1 FP inh 34, rCAG RNA binder 52 | rCAG bind conf inactive | dCAG dye counter inactive | PRMT1 confirm inactive
COc1cc(C=Nn2c(-c3cc(C)[nH]n3)n[nH]c2=S)cc(Br)c1O	none (no result: ALR inh, LANA-H2A inh, Rtt109 Vps75, ABHD5 PLIN5 PPI)
O=C(Cc1nnc(NC(=O)c2ccccc2)s1)N/N=C/c1ccco1	PRMT1 FP inh 41, rCAG RNA binder 71 (no result: ALR inh, LANA-H2A inh) | rCAG bind conf inactive | dCAG dye counter 5.7 | PRMT1 confirm inactive
COc1ccc(C(=O)CSc2nnc(-c3ccco3)c(-c3ccco3)n2)cc1	PRMT1 FP inh 27, rCAG RNA binder 51 (no result: ALR inh, LANA-H2A inh) | rCAG bind conf 49 | dCAG dye counter 22 | PRMT1 confirm 74
COc1ccc(C(CCOC(=O)Oc2ccccc2)c2cc(OC)cc(OC)c2)cc1 (stereo not drawn)	none (no result: ALR inh, LANA-H2A inh, Rtt109 Vps75, ABHD5 PLIN5 PPI)
O=C(/C=C/c1ccco1)Nc1cccc(C(=O)Nc2ccccc2C(=O)O)c1	ALR inh 95, PRMT1 FP inh 26, rCAG RNA binder 67 | rCAG bind conf 82 | dCAG dye counter 49 | PRMT1 confirm 46
S=c1[nH]nc(COc2ccccc2)n1/N=C/c1ccc(Br)s1	ALR inh 95, PRMT1 FP inh 26, rCAG RNA binder 44 | rCAG bind conf inactive | dCAG dye counter 8.1 | PRMT1 confirm inactive

Assay outcomes (PubChem BioAssay)
